# Bioassay records (PubChem BioAssay)
# The list is not random: actives were taken first. Their share in the collection is about 3.4%.
# ADAM17 inh = inhibits human ADAM17; P78536; recombinant ADAM17, EDANS/DABCYL FRET peptide cleavage; inhibition, % at 6.95 µM; hit rate 0.83% among 370,000; AID 720648;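 active = inhibition above the mean of compounds lying between control limits plus 3 SD, set per campaign, cut at about 8.5% in these data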;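 also: 0% = DMSO-only wells as the low control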
# KLK7 zymogen act = activators of human kallikrein-7 zymogen; P49862; purified proKLK7, EDANS-DABCYL substrate fluorescence; 100% is mature enzyme control, 0% vehicle; activation, % at 7 µM; hit rate 0.9% among 370,000;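 active = activation above the mean of all tested compounds plus 3 SD, computed per campaign excluding outliers beyond control limits, cut at about 13% in these data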
# Target sequence (P49862 whole entry, looked up): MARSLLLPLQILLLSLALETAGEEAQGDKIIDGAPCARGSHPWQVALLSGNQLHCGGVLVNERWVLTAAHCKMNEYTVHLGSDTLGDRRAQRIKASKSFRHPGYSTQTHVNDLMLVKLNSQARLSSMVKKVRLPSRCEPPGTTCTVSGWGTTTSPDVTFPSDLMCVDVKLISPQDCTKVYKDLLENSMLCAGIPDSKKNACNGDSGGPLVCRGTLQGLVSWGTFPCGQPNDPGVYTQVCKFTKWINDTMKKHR
# sPLA2-III inh = Blocks human group III sPLA2 activity; Q9NZ20; QFRET BODIPY PC-A2 liposome hydrolysis, fluorescence; inhibition, % at 12.2 µM; hit rate 0.56% among 370,000; AID 743126;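 active = inhibition above mean plus 3 SD of compounds lying within the high and low control bounds, cut at about 19% in these data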;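 also: 0% = median of test compound wells and 100% = no enzyme DMSO wells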
# CendR NRP1 mod = alters CendR peptide binding to human NRP-1; O14786; FAM-RPARPAR peptide binding to NRP-1, fluorescence polarization; inhibition, % at 25 µM; hit rate 0.85% among 360,000;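 active = inhibition or corrected inhibition above about 18%, plus a signal ratio from 0.5 to 1.5, limit read from the data, passing the limit was not always enough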
# ADAM10 inh = inhibitors of human ADAM10; recombinant ADAM10, EDANS/DABCYL FRET peptide cleavage, 3 h; inhibition, % at 7 µM; hit rate 0.62% among 370,000;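 active = inhibition above a per-campaign cutoff equal to the mean of compounds falling between control-based bounds plus 3 SD, cut at about 20% in these data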;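 also: 0% = DMSO wells while the 100% control is not disclosed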
# * = called active by the depositor; i = inactive; . = no result given.
SMILES,ADAM17 inh,KLK7 zymogen act,sPLA2-III inh,CendR NRP1 mod,ADAM10 inh
CCC1Sc2ccc(S(=O)(=O)Nc3cc(OC)cc(OC)c3)cc2NC1=O (stereo unspecified),0,1,-24,6,5
CCOc1ccc(CCN2C(=S)N([C@@H](CC(C)C)CN3CCC[C@@H]3CN3C(=S)NC[C@@H]3CC(C)C)C[C@@H]2Cc2ccc(O)cc2)cc1,3,1,-27,24*,8
COC(=O)C1CN(Cc2cn(CCC3OCCO3)nn2)CCS(=O)(=O)N1Cc1ccc(C)cc1 (stereo unspecified),-3,-1,6,.,-4
CC(C)C[C@@H](CSc1ccc(Br)cc1)N1CCN(CC(C)C)CCC1=O,-5,0,3,21*,6
O=C1c2cccc(NCCNCCO)c2C(=O)c2cccc(NCCNCCO)c21,-7,-1,30*,4,-16
CC(=O)C1=C(NC(=O)c2ccccc2F)C[C@@H]2[C@H]1C2(C)C,-2,0,-9,17*,4
COc1ccc(N2C(=O)C3C4C=CC(C5CC45)C3C2=O)c([N+](=O)[O-])c1 (stereo unspecified),-6,0,-1,33*,-3
COc1cc(C=C2C(=O)C=CC2=O)ccc1O,5,-1,2,-142,6
C=C1CCC2C(C)(C)CCC[C@]2(C)[C@H]1CC1=C(O)C(=O)C(CO)=CC1=O (stereo partly specified),-4,0,13,.,6
C=CCN(CC#Cc1ccc(C)cc1)Cc1ccc(OC)cc1OC,-1,-1,-5,.,0
O=C(OC12CCCN(C1)/C(=C/c1ccncc1)C2)c1ccccc1 (stereo unspecified),3,0,0,.,3
C=CCNC(=O)/C=C/c1cccs1,0,0,0,-29,-1
CCN(CC)c1ccc(/C=N/N(c2ccccc2)c2ccccc2)c(O)c1,-1,0,4,-25,0
N#Cc1c(N)nc2c(c1N)CC(COc1ccccc1)O2 (stereo unspecified),-4,-1,3,11,-9
CN1CCN(c2nc(-c3ccccc3)ncc2S(C)(=O)=O)CC1,-2,0,0,17*,-1
Cc1[nH]c2c(Cl)cccc2c(=O)c1CN1CCCC1,-4,0,-3,20*,1
COC(=O)[C@]12C[C@H](CC(=O)NCCC(C)C)C(=O)N(Cc3ccco3)C1=C[C@H](C(C)(C)C)O[C@@H]2C,1,0,-15,.,1
CC(C)NC(=O)CSc1nnc(-c2ccc3ncccc3c2)n1C,-3,0,0,25*,-3
Cc1occc1C(=O)N1N=C(C2CC2)CC1(O)C(F)(F)F (stereo unspecified),-5,0,-6,34*,-13
CO[C@H]([C@H](C)/C=C/N(C)C=O)[C@@H](C)C(=O)CC[C@H](C)[C@H](O)[C@H](C)[C@H]1OC(=O)/C=C/C(C)=C/C[C@H](O)C[C@@H]2C=CC[C@@H](C[C@H](OC)C(C)(O)[C@@H](OC)C[C@@H](OC)[C@@H]1C)O2 (stereo partly specified),-2,.,-22,.,6
CCOC(=O)C1=C(c2ccccc2)OC(N)=C(C#N)C1C(C)C (stereo unspecified),-3,-1,-13,50*,1
CN(Cc1ccc(Cl)cc1)C(CCc1ccccc1)C(=O)NC1CCCCC1 (stereo unspecified),3,0,4,20*,4
O=[N+]([O-])c1ccc(Cc2ccncc2)cc1,-1,-1,3,26*,3
COc1ccc(C2Nc3ccccc3C(=O)N2Cc2ccco2)cc1COc1c(C)cc(NC(C)=O)cc1C (stereo unspecified),-246,.,-3,.,i
CC(C)c1cc(C(C)C)c(S(=O)(=O)NCC(=O)N2CCN(c3ncccn3)CC2)c(C(C)C)c1,2,0,-3,.,7
SMILES,ADAM17 inh,KLK7 zymogen act,sPLA2-III inh,CendR NRP1 mod,ADAM10 inh
CCCc1nnc(NC(=O)c2cc3ccccc3oc2=O)s1,-7,0,10,26*,1
COC(=O)[C@H](C(C)C)N1CCc2nnn(CC3CCCCC3)c2-c2cc(F)ccc2S1(=O)=O,7,1,1,.,13
COc1cccc(C(NC(C)=O)c2nc(-c3ccc(C)c(C)c3)cs2)c1 (stereo unspecified),7,0,-20,34*,6
COC(=O)C[C@@H]1CC[C@H]2[C@H](COc3ccc(NC(=O)C4CCC4)cc3C(=O)N2C)O1,0,0,2,.,-2
CC(=O)Nc1cccc(NC(=O)c2cccc(-c3ccc(O)cc3)c2)c1,0,0,-14,3,7
CCOC(=O)c1c(C)[nH]c(N=Nc2ccc(C)cc2)c1C,15*,0,-16,-11,10
CC(C)c1ccccc1NC(=O)c1cnccn1,-1,0,-1,59*,-2
